Most compounds without a hit are left out; they make up all but 3.7% or so of the library.
PfHsp90 set2 – reduces growth (ATP signal) of yeast expressing P. falciparum Hsp90; inhibition, % at 9.4 µM; 0.32% of 310,000 active; S. cerevisiae expressing PfHsp90, BacTiter-Glo ATP, 48 h; yeast lacking PDR1 and PDR3 efflux regulators;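 active = every replicate shows inhibition above about 80%, whatever the replicate mean, limit read from the data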;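 note: 0% = DMSO neutral controls and 100% = 20 µM radicicol positive controls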
TIM10 inh – inhibits growth of TIM10 yeast strain. inhibition, % at 10 µM. S. cerevisiae TIM10 strain growth, BacTiter-Glo luminescence, 24 h. 1.4% of 330,000 active;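 active = inhibition of 40% or more at the single tested concentration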;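 note: wild-type TIM10 isogenic control strain grown at permissive 25 °C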
V-ATPase pH – yeast V-ATPase proton transport regulation by pHLuorin; response, % at 10 µM; S. cerevisiae, pHLuorin cytosolic pH fluorescence; 0.37% of 350,000 active; in the data active = response mostly above about 7.3%, no sharp cut-off; inactive = mostly below about 5.4%; note: actives read high
tim23-1 inh – inhibits growth of tim23-1 mutant yeast; S. cerevisiae tim23-1 growth, BacTiter-Glo luminescence, 24 h; inhibition, % at 20 µM; 1.3% of 330,000 active; AID 463212;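 active = growth inhibition of the mutant yeast at or above 50%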;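 note: temperature-sensitive mutant grown at 25 °C; plate controls were DMSO-treated mutant yeast for no effect and medium wells lacking yeast for full effect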
tim10-1 inh – growth inhibitors of tim10-1 mutant yeast | S. cerevisiae tim10-1 ts strain growth, BacTiter-Glo, 24 h | inhibition, % at 20 µM | 2.2% of 330,000 active | AID 463190;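 active = inhibition of at least 40%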;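 note: mutant grown at 25 °C; 0% = DMSO wells with yeast and 100% = wells holding no yeast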
tim10 confirm – TIM10 yeast growth inhibition, confirmed; AID 463215; S. cerevisiae tim10 strain growth, BacTiter-Glo luminescence, 24 h; inhibition, % at 10 µM; 63% of 4,600 active; shares compounds with TIM10 inh;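 active = inhibition of yeast growth at or above a set limit in either of two replicates at 10 µM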;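 note: this counterscreen used the strain with wild-type TIM10; 0% = yeast with DMSO and 100% = medium wells lacking yeast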
* hit, by the source's call.

Screening c1ccc(-c2csc3nnc(SCc4ccc5c(c4)OCCO5)n23)cc1 returned PfHsp90 set2 -15.4, TIM10 inh 41.0*, V-ATPase pH 1.6, tim23-1 inh 39.9, tim10-1 inh 39.1 and tim10 confirm 29.8*.
Screening CCCCNc1c(-c2ccc(-c3ccc(OC)cc3)c(OC)c2)nc2ccccn12 returned PfHsp90 set2 -23.1, TIM10 inh 21.8, V-ATPase pH 7.1, tim23-1 inh 45.2 and tim10-1 inh 16.0.
For CC(C)(C)OC(=O)N1CCC(c2c(C(=O)NCC3CCN(C4CCCC4)C3)cnn2-c2ccc(F)cc2)CC1 (stereo not given) the results were PfHsp90 set2 3.1, TIM10 inh 4.7, V-ATPase pH -1.1, tim23-1 inh -0.5 and tim10-1 inh -3.7.
Screening Nc1nonc1-n1nnc(C(=O)N/N=C/c2cccs2)c1-c1ccc2c(c1)OCO2 returned PfHsp90 set2 11.3, TIM10 inh -4.4, V-ATPase pH 1.4, tim23-1 inh -11.9 and tim10-1 inh -0.7.
CCOC(=O)c1ccc(NC(=O)CCS(=O)(=O)c2ccc(Br)s2)cc1 was read as TIM10 inh 43.6*, V-ATPase pH 2.4, tim23-1 inh 26.3, tim10-1 inh 38.9 and tim10 confirm 18.2.
CC(C)(C)c1cc(C(c2cccnc2)N2CCN(CCO)CC2)cc(C(C)(C)C)c1O (stereo not given) was read as PfHsp90 set2 105.3*, TIM10 inh 41.4*, V-ATPase pH 2.1, tim23-1 inh 42.0, tim10-1 inh 21.3 and tim10 confirm 54.1*.
Screening O=C(C1CC1)N1CCc2cc(Br)cc(S(=O)(=O)N3CCCCCC3)c21 returned TIM10 inh 47.2*, V-ATPase pH -1.0, tim23-1 inh -32.7, tim10-1 inh -1.5 and tim10 confirm -65.9.
`CC(=O)Nc1ccc(NC(=O)C(C)OC(=O)CCSc2ccccc2Cl)cc1` (stereo not given) gave PfHsp90 set2 -10.3, TIM10 inh 96.9*, V-ATPase pH 8.9, tim23-1 inh 4.4, tim10-1 inh 12.5 and tim10 confirm 3.6.
Screening NC(=O)C1(Nc2ccc(C(=O)O)cc2)CCCC1 returned V-ATPase pH -4.2.
C[C@@H]1CN([C@H](C)CO)C(=O)CCCn2nncc2CO[C@H]1CN(C)C(=O)NC1CCCCC1 was read as V-ATPase pH 3.1.
`S=c1[nH]nc(-c2cc3ccccc3o2)n1Cc1ccccc1` gave PfHsp90 set2 -20.9, TIM10 inh 52.4*, V-ATPase pH 1.0, tim23-1 inh 45.4, tim10-1 inh 33.0 and tim10 confirm 47.8*.
Cc1nc(CSc2ccccc2)cc(=O)[nH]1 was read as PfHsp90 set2 -5.3, TIM10 inh -2.4, V-ATPase pH -3.3, tim23-1 inh 20.1 and tim10-1 inh 20.2.
C=CCc1c(C)nc(-c2ccccc2)nc1Nc1ccc(O)cc1 was read as PfHsp90 set2 19.7, TIM10 inh 40.3*, V-ATPase pH -6.3, tim23-1 inh 49.5, tim10-1 inh 33.0 and tim10 confirm 31.2.
O=[N+]([O-])c1cc(Cl)cc(/C=N\Nc2ccccn2)c1O was read as TIM10 inh 41.4*, V-ATPase pH 3.5, tim23-1 inh 43.8, tim10-1 inh 16.4 and tim10 confirm 28.5.
Screening COc1ccc(S(=O)(=O)n2nc(OC(=O)C3CCCCC3)cc2N)cc1 returned PfHsp90 set2 -1.3, TIM10 inh 45.7*, V-ATPase pH 0.1, tim23-1 inh 25.7, tim10-1 inh 38.3 and tim10 confirm -13.6.
For COc1ccc2nc(NC(=O)C3CCN(S(=O)(=O)c4cccc5nsnc45)CC3)sc2c1 the results were PfHsp90 set2 -8.7, TIM10 inh 40.2*, V-ATPase pH 6.8, tim23-1 inh 18.3, tim10-1 inh 18.7 and tim10 confirm -24.2.
Screening CCOC(=O)c1c(NC(=O)CN2CCOCC2)sc2c1CC(C)(C)OC2 returned TIM10 inh 8.4, V-ATPase pH -0.2, tim23-1 inh -2.9 and tim10-1 inh -3.2.

High-throughput results from PubChem BioAssay.
